This passage reports inhibition results from PubChem BioAssay AID2360 (The Scripps Research Institute Molecular Screening Center, 2010).

Hit rate of the full screen: of about 1,900 compounds, about 85 (4%) were called active. These entries were drawn from the full list. Unmarked numbers belong to inactive results.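 The calls were made as follows: active = mean PP5 inhibition over triplicate wells above about 9.5% taken from the earlier PP1 screen (limit read from the data); inactive = the rest.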

The target in the assay is Serine/threonine-protein phosphatase 5 (Homo sapiens) (UniProt P53041). The assay is described as follows: human PP5 catalytic subunit inhibitors – biochemical, fluorescence, triplicate, counter-screen for PP1 inhibitor project, confirmation (AID 2360). Particulars: purified PP5c, OMFP fluorescence; at 6.7 µM; active compounds read high.
Serine/threonine-protein phosphatase 5 (Homo sapiens), sequence (P53041 whole entry, looked up): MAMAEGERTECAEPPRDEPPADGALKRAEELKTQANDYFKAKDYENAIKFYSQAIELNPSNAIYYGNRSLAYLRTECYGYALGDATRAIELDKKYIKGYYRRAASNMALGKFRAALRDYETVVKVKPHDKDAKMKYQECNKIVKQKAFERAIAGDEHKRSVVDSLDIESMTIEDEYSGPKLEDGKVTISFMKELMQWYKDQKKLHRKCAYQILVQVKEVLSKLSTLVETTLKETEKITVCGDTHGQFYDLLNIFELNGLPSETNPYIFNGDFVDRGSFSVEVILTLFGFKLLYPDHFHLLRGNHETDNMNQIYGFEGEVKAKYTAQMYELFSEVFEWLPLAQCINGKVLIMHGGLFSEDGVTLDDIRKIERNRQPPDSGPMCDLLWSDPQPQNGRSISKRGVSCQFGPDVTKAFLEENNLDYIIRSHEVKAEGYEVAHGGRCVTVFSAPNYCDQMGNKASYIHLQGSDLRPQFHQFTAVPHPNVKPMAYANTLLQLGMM
As to `COCCN(CCOC)S(=O)(=O)c1ccc(C(=O)Nc2nc3c(s2)CCc2ccccc2-3)cc1`, the inhibition was -4.16%. For the compound `CCNS(=O)(=O)c1ccc(NC(=O)Nc2cccc(C(F)(F)F)c2)cc1`, the inhibition is 7.24%. For `O=C(COC(=O)c1ccc(Oc2ccccc2)cc1)Nc1nnc(-c2ccccc2)o1` the value was -5.1%; for `O=C(Nc1nc(-c2ccco2)c(-c2ccco2)s1)c1ccco1`, 0.46%; for `CC(C)OC(=O)c1cc(NC(=O)C2C3CCC(O3)C2C(=O)O)cc(C(=O)OC(C)C)c1` (centres undefined), 9.52%. On to `CCCc1ccc(OCC(=O)NNC(=S)NC(=O)c2ccco2)cc1`, for which the inhibition is -5.19%. For `CCCCn1c(SCc2ncc(-c3ccccc3)o2)nc2cc(S(N)(=O)=O)ccc21` the value was -3.7%; for `COC(=O)Cc1cc(=O)n(-c2nc3ccccc3s2)[nH]1`, 0.87%; for `CCC(=C/c1sc2ccc3ccccc3c2[n+]1C)/C=C1\Sc2ccc3ccccc3c2N1C`, 0.84%. Consider `CCCCCCCCCCOC(=O)Cn1c(COc2cccc(OC)c2)[n+](C)c2ccccc21`, for which the inhibition is 3.6%. For `Nc1ccc2nc3c(=O)[nH]c(=S)[nH]c3nc2c1` the value was 15% (active); for `OCCCN1c2ccccc2Nc2nnc(-c3ccccc3)cc21`, 4.57%; for `O=C(CSc1nnc(C2CC2)n1Cc1ccccc1)Nc1cccnc1Cl`, -2.71%.

Consider `O=C(/C=C/c1ccc(F)cc1)NC(=S)NNC(=O)c1cccnc1`, for which the inhibition was -1.96%. For `CCCCCCCCCCOC(=O)Cn1c(COc2ccc(C)cc2)[n+](C)c2ccccc21` the value was 1.37%. For `CCOc1ccc(/C=C/C(=O)OCC(=O)c2ccccc2OC)cc1OC` the value was -0.62%; for `C#CCOCCOCCOCCNc1nc(N2CCN(C(=O)CCCCCCCCCCNC(=O)Cn3cc(CCCCCN)nn3)CC2)nc(N2CCN(C(=O)CCCCCCCCCCNC(=O)[C@H](CO)n3cc(CCCSC)nn3)CC2)n1`, 0.18%; for `c1ccc(-c2nccc(-c3ccc(-n4cnc5ccccc54)cc3)n2)nc1`, 3.84%.

Take `O=C(N/N=C/c1cc([N+](=O)[O-])ccc1O)/C(=C\c1cccs1)NC(=O)c1ccccc1`: the inhibition is -3.51%. For `CC1CCCCN1S(=O)(=O)c1ccc(C(=O)Nc2nnc(-c3cccs3)o2)cc1` (centres undefined) the value was 1.29%; for `C=CCN(CC=C)S(=O)(=O)c1ccc(C(=O)Nc2nc3c(s2)CCc2ccccc2-3)cc1`, -1.58%. For `COc1ccc(-c2nn(-c3ccccc3)cc2/C=C2/SC(=S)N(CCCC(=O)O)C2=O)c(C)c1` the value was -0.32%; for `Oc1c(Cl)cc(Cl)c(Cl)c1Cc1c(O)c(Cl)cc(Cl)c1Cl`, -0.37%. For `Cc1nc(/N=C(\N)NC(=O)NC2CCCCC2)nc2ccccc12` the value was -1.97%; for `Oc1c(C(c2ccccn2)N2CCOCC2)ccc2cccnc12` (centres undefined), -0.03%; for `C=C1c2c(Cl)ccc(O)c2C(O)=C2C(=O)[C@]3(O)C(O)=C(C(N)=O)C(=O)[C@@H](N(C)C)[C@@H]3[C@@H](O)C12` (some centres undefined), 2.9%. Consider `Oc1ccc(C2Nc3cccc4cccc(c34)N2)cc1`, for which the inhibition is 8.12%. For `C/C(=N\c1nc2ccccc2n1C)c1cc(Cl)ccc1O` the value was -5.58%; for `COCCCNC(=O)C1CC(=O)N(c2ccc(C)cc2)C1` (centres undefined), -1.02%; for `Oc1c(CN2CCN(c3ccc(F)cc3)CC2)cc(Cl)c2cccnc12`, 2.27%. For the compound `CN1CCN(CCCNC(=O)c2ccc(/C=C3\Oc4ccccc4N(Cc4ccc(Cl)cc4)C3=O)cc2)CC1`, the inhibition was 0.17%. As for `Cc1nc2c(C(=O)NCc3ccc4c(c3)OCO4)c[nH]n2c(=O)c1Cc1ccccc1F`, the inhibition is 0.13%. For `O=C1C(=O)N(CC2COc3ccccc3O2)c2ccccc21` (centres undefined) the value was -2.89%; for `Cc1ccc(-c2nn(-c3ccccc3)cc2/C=C2\SC(=S)N(CCCCCC(=O)O)C2=O)o1`, 1.44%; for `O=C(Nc1nnc(-c2ccccc2)o1)c1cc(-c2cccs2)nc2ccccc12`, -6.61%. As for `OCCNc1nc(Nc2ccc(Cl)c(Cl)c2)nc2ccccc12`, the inhibition was 6.65%. With `COc1ccc(C2C(C(C)=O)=C(O)C(=O)N2CCc2c[nH]c3ccccc23)cc1` (centres undefined), the inhibition was 1.2%. For `C#CCOCCOCCOCCNc1nc(N2CCN(C(=O)CCCCCCCCCCNC(=O)[C@H](CCCCN)n3cc(C)nn3)CC2)nc(N2CCN(C(=O)CCCCCCCCCCNC(=O)[C@H](CO)n3cc(CCCSC)nn3)CC2)n1` the value was -2.42%; for `O=C(Nc1ccc(S(=O)(=O)Nc2nccs2)cc1)c1cc(-c2ccncc2)nc2ccccc12`, 0.33%.
